# Data from article PMC5540273 (PLoS ONE, 2017).
# Test system: NEK5
# Conditions: concentration: 1 μM,replicates: in singlicate; n = 1
# 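Further: KINOMEscan kinase panel screen.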
row,Compound,%Inh [%]
1,O=C(NCCNc1ccnc(NCc2ccc(F)cc2)n1)c1cc2ccccc2s1 [GSK1379944],85
2,Cl.Cl.NC[C@H](CC1CCCCC1)NC(=O)c1cc(Br)c(-c2ccnc3[nH]ccc23)s1 [GSK1581427],0
3,Cc1ccc2c(-c3ccncc3)c(-c3ccc(F)cc3)nn2c1.Cl [GW461484],4
4,CC(C)N1C(=O)Cc2cc(Nc3ncc(C(F)(F)F)c(NCc4cccc(S(C)(=O)=O)c4)n3)ccc21,1
5,CN(C)CC(O)COc1ccc(Nc2nccc(-c3cnn4nc(N5CCOCC5)ccc34)n2)cc1 (stereo not drawn) [GW767488],0
6,COc1ccc(C[C@@H](CN)NC(=O)c2cc(Br)c(-c3ccnc4[nH]ccc34)s2)cc1.Cl.Cl [GSK1389063],19
7,C[C@@H](Oc1cc(-c2cnn(C3CCNCC3)c2)cnc1N)c1c(Cl)ccc(F)c1Cl,0
8,CCN(CC)CCCCNc1ncc2cc(-c3c(Cl)cccc3Cl)c(NC(=O)NC(C)(C)C)nc2n1,0
9,C[C@H]1Oc2cc(cnc2N)-c2c(nn(C)c2C#N)CN(C)C(=O)c2ccc(F)cc21,0
10,CCN(CC)CCOc1ccc(Nc2ncc3cc(-c4c(Cl)cccc4Cl)c(=O)n(C)c3n2)cc1 [SB-601273],35
11,Cl.Cl.NC[C@H](Cc1ccc(C(F)(F)F)cc1)NC(=O)c1cc(Br)c(-c2ccnc3[nH]ccc23)s1 [GSK1487252],4
12,C[C@@H]1CCN(C(=O)CC#N)C[C@@H]1N(C)c1ncnc2[nH]ccc12,0
13,Cc1n[nH]c2ccc(-c3cc(OC[C@@H](N)Cc4ccccc4)cnc3-c3ccoc3)cc12.O=C(O)C(F)(F)F.O=C(O)C(F)(F)F [GSK507358],0
14,CN(C)CCOc1ccc(-c2cc(-c3c[nH]nc3-c3ccccn3)ccn2)cc1 [GW835314],0
15,CCn1c(-c2nonc2N)nc2c(C#CC(C)(C)O)nc(OCCN)cc21.Cl.Cl [GSK902056],0
16,Nc1nc(Nc2ccccc2)cc(-c2ccc3c(N)n[nH]c3c2)n1 [GSK2225749],0
17,Cc1ccc(-n2nc(C(C)(C)C)cc2NC(=O)Nc2ccc(OCCN3CCOCC3)c3ccccc23)cc1 [GW839464],21
18,Cc1cc(C(=O)Nc2ccc(Oc3ccc4nc(NC(=O)C5CC5)cn4n3)cc2)nn1-c1ccccc1,0
19,O=C(NCCCN1CCOC1=O)c1cnc(NCc2cc(Cl)ccc2Cl)nc1NC1CCCC1,0
20,CC(C)Nc1cc(-c2ccc3c(N)n[nH]c3c2)nc(N)n1 [GSK2221681],4
21,CNC(=O)c1ccccc1Sc1ccc2c(/C=C/c3ccccn3)n[nH]c2c1,11
22,NC(=O)c1cc(-c2ccccc2)cc2c(C3CCNCC3)c[nH]c12 [GSK301362],12
23,Cl.Cl.Nc1nc(-c2ccc3c(N)n[nH]c3c2)cc(N2CCCC(NC(=O)c3ccccc3)C2)n1 (stereo not drawn) [GSK2286775],11
24,Cl.Oc1cc(-c2nc(-c3ccccc3)[nH]c2-c2ccncc2)ccc1Cl [SB-386023],0
25,Cc1cc2cn[nH]c2cc1-c1cccc2c(N)c(C(N)=O)nnc12,2
26,Cc1occc1-c1nc(N)c(OC[C@@H](N)Cc2c[nH]c3ccccc23)cc1-c1cc2c(C)n[nH]c2cn1 [GSK1660450],29
27,C=CC(=O)Nc1cc2c(Nc3ccc(F)c(Cl)c3)ncnc2cc1OCCCN1CCOCC1 [GW781483],3
